The values below come from PubChem BioAssay AID360 (National Center for Advancing Translational Sciences (NCATS), 2006).

The structures appear in SMILES notation. Screen size: about 48,000 compounds; about 550 (1.1%) were called active. Inconclusive results (about 4%) are left out. Rule as the data show it: active = potency below about 15 µM; inconclusive = mostly about 16 µM to 33 µM; inactive = weaker than that. This excerpt belongs to a sample that is enriched for actives.
Potency is read from the fitted curve at half-maximal effect.

Chain of Lysosomal acid glucosylceramidase (Homo sapiens) (P04062 whole entry, looked up): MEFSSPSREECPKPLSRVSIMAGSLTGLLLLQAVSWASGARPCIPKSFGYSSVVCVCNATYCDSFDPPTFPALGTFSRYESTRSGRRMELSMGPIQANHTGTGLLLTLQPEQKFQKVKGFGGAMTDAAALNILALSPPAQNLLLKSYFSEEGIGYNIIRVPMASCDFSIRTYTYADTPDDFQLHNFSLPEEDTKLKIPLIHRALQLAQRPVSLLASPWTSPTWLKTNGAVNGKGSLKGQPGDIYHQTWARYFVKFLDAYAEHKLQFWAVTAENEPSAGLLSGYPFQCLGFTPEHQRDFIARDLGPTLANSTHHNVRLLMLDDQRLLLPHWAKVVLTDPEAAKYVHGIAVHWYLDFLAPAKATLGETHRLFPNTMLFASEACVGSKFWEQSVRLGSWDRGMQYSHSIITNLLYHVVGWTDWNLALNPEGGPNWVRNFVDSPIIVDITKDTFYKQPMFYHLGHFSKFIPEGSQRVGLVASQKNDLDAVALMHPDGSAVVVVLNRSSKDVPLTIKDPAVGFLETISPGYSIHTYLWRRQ

The test has as its target Lysosomal acid glucosylceramidase (Homo sapiens) (UniProt P04062). Description: Glucocerebrosidase.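 Also: the screen sought inhibitors.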 The settings on record: purified enzyme, resorufin glucoside fluorescence (screen aimed at inhibitors), 20 min. The text has this: NCGC Assay Overview: Beta-glucocerebrosidase catalyzes the hydrolysis of beta-glucocerebroside to glucose and ceramide. The inherited deficiency of beta-glucocerebrosidase results in Gaucher disease, which is characterized by a wide variety of symptoms including hepatosplenomegaly, anemia, thrombocytopenia, bony lesions and bone marrow infiltration with characteristic storage cells, known as Gaucher cells. There are also forms of the disorder affecting the central nervous system. Patients with the same genotypes can manifest with diverse clinical presentations and it is believed that improper folding and trafficking of beta-glucocerbrosidase may contribute to the phenotypes observed. Low molecular weight molecules, acting as chaperones, may potentially restore trafficking of misfolded beta-glucocerebrosidase from the endoplasmic reticulum to the lysosomes, thereby enhancing functional lysosomal beta-glucocerebrosidase activity. Using normal beta-glucocerebrosidase, an assay was developed to screen for small molecule inhibitors that could potentially act as molecular chaperones on the mutant forms [developed with NIH investigator Dr. Ellen Sidransky's laboratory]. Two pro-fluorescent substrates were chosen for two screens against a small molecule library. One beta-glucocerebrosidase assay used Resorufin beta-D-Glucopyranoside (Marker Gene Technology Inc.), generating a red fluorescent product. The second assay used Fluorescein di-beta-D-Glucopyranoside, generating a blue fluorescent product. […] The IC50 values of Conduritol B Epoxide, a known glucocerebrosidase inhibitor, were determined to be 87.5 uM and 117 uM, respectively. The use of two difference pro-fluorescent substrates in the screens helped to eliminate false positives. All compounds were screened in a titration series resulting in AC50s (e.g., IC50s or EC50s).
NCGC Assay Protocol Summary: Both enzyme and substrate were diluted in buffer composed of 50mM citric acid/KH2PO4, 10mM sodium taurocholate and 0.01% tween-20 at pH 5.9. The final concentration of the enzyme was 0.2 nM in both assays. The compound library was titrated in 7 to 15 concentrations for the primary screens with a final concentration ranging from 0.6 nM to 50 uM. This particular assay protocol is for the "red" substrate, and it was performed in 1536-well plate format as follows: Red fluorescence substrate assay: 2 uL enzyme 23 nL compound 1 uL substrate (final concentration of 30 uM) Incubate at room temperature (RT) for 20 minutes Read the plate in Viewlux plate reader (Ex=548(7) and Em=600(10)).
`CC(C)(C)c1nc(NCC2CCCO2)c2nnn(Cc3ccccc3)c2n1` (stereo not given): the Potency is > 76.9 µM (inactive).
Then `CC(C)C(c1nnnn1C1CCCC1)N1CCN(c2ccccc2F)CC1` (stereo not given), with 45 µM (inactive); and `CC(C)(C)NC(=O)Cn1nnc(-c2ccccc2Cl)n1`, with 15.2 µM (active).
With `CCOC(=O)CCC(=O)OCC(=O)NC(C)C1CC2CCC1C2` (stereo not given), the Potency was > 76.9 µM (inactive).
With `O=S(=O)(NCc1ccccn1)c1ccc(Br)s1` the figure was > 76.9 µM (inactive); with `CCCC(=O)Nc1ccc2c(c1)nc1n2CCSC1`, > 76.9 µM (inactive); with `CCN(CC)CCN1C(=O)C(=O)/C(=C(/O)c2ccc(OC)c(OC)c2)C1c1ccccn1` (stereo not given), > 76.9 µM (inactive).
Then `COc1ccc(S(=O)(=O)N2CCCC2)c(C)c1C`, with > 76.9 µM (inactive); and `CCOC(=O)c1cnc(-n2nc(C)cc2C)nc1-n1nc(C)cc1C`, with > 76.9 µM (inactive).
With `COc1cccc(NC(=O)CN(C)S(=O)(=O)c2ccc(C)cc2)c1` the figure was > 76.9 µM (inactive); with `Cc1nc(SCC(=O)Nc2cc(C)on2)c2c3c(sc2n1)CCCC3`, 15.3 µM (active).
Take `O=C(O)C1CCCN1S(=O)(=O)c1ccc2c(c1)CCC2` (stereo not given): the Potency is > 76.9 µM (inactive).
Consider `Cc1ccc(-c2noc(CN3CCN(Cc4ccccc4)CC3)n2)cc1`, for which the Potency was > 76.9 µM (inactive).
With `CCOC(=O)c1sc(NC(=S)n2cc(C)cn2)c(C(=O)OCC)c1C` the figure was > 76.9 µM (inactive); with `Cc1ccc(OCC(=O)Nc2ccc(-c3nc4ncccc4o3)cc2)cc1`, > 76.9 µM (inactive); with `O=C(NC1CCCCC1)c1ccc2c(=O)n(CC3CCCO3)c(=O)[nH]c2c1` (stereo not given), 6.37 µM (active).
Then `COC(=O)c1cc(NC(=O)CN2CCC(C(N)=O)(N3CCCCC3)CC2)cc(C(=O)OC)c1`, with > 76.9 µM (inactive); and `CCC(=O)Nc1cccc(NC(=O)CSc2nnc(-c3ccc(NS(C)(=O)=O)cc3)n2C)c1`, with > 76.9 µM (inactive); and `CCOC(=O)CSc1nnc(CNc2nc(-c3ccccc3)cs2)n1C`, with > 76.9 µM (inactive).
Then `O=C(Nc1ccccc1C(F)(F)F)c1cc(-c2ccc(O)cc2)on1`, with 13.4 µM (active); and `O=C(OCC(O)C(O)COC(=O)c1ccccc1)c1ccccc1` (stereo not given), with > 76.9 µM (inactive).
Turning to `O=C(O)CCC(=O)N(Cc1cccs1)Cc1cccs1`, the Potency is > 76.9 µM (inactive).
With `CCN(CC)S(=O)(=O)N1CCC(C(=O)NC(C)CCc2ccccc2)CC1` (stereo not given) the figure was > 76.9 µM (inactive); with `O=C(CN1CCN(c2nc(-c3ccccc3)cs2)CC1)NCc1ccc2c(c1)OCO2`, > 76.9 µM (inactive).
With `Cc1cc(C)nc(N2CCN(c3ncnc4c3oc3ccccc34)CC2)n1` the figure was > 76.9 µM (inactive).
With `COC(=O)c1ccccc1NC(=O)CSc1ccccn1` the figure was > 76.9 µM (inactive).
Take `CC(=O)Nc1ccc(S(=O)(=O)NCCc2ccccc2)cc1`: the Potency is > 76.9 µM (inactive).
Then `O=C(OCc1nnc(-c2ccccc2)o1)c1ccc2c(c1)C(=O)N(CCc1ccccc1)C2=O`, with > 76.9 µM (inactive); and `O=C(Cn1c(=O)sc2ccccc21)Nc1ccc2c(c1)OCCO2`, with > 76.9 µM (inactive); and `Cc1cc(-n2nc(C)cc2C)n2ncc(-c3ccccc3)c2n1`, with > 76.9 µM (inactive).
With `Cn1c(SCC(=O)Nc2cccc(NC(=O)c3cccs3)c2)nnc1-c1ccncc1` the figure was > 76.9 µM (inactive); with `CCc1ccccc1N(CC(=O)N1CCN(c2ccccc2F)CC1)S(C)(=O)=O`, > 76.9 µM (inactive).
For `Cn1c(=O)[nH]c(=O)c2c1nc(N1CCCCCC1)n2CC(=O)c1ccccc1`, the Potency is > 76.9 µM (inactive).
Then `CCOC(=O)CNC(=O)CSc1nnc(COc2ccc(Cl)cc2)n1CC`, with > 76.9 µM (inactive); and `CNC(=O)c1nnn(-c2ccccc2)c1C(=O)NC`, with > 76.9 µM (inactive).
`CN1CCN(c2nc3c(c(=O)[nH]c(=O)n3C)n2Cc2cccc3ccccc23)CC1`: the Potency is > 76.9 µM (inactive).
Then `CCn1nnc(NC(=O)c2cc(Cl)c(OC)c(Cl)c2)n1`, with > 76.9 µM (inactive); and `O=C1NC(c2cc3c(cc2Cl)OCO3)Oc2ccccc21` (stereo not given), with > 76.9 µM (inactive).
With `Cc1ccc(S(=O)(=O)N2CCOCC2)cc1C(=O)NCc1ccc(F)cc1`, the Potency was > 76.9 µM (inactive).
For the molecule `COC(=O)Cn1cc(C(=O)c2cccs2)c2ccccc21`, the Potency was > 76.9 µM (inactive).
With `COc1ccc2nc(NC3=NCN(CC4CCCO4)CN3)nc(C)c2c1` (stereo not given) the figure was > 76.9 µM (inactive).
With `N#CC(C(N)=O)=C1CCC2(CC1)OCCCCO2` the figure was > 76.9 µM (inactive).
With `COc1ccc(N2CCN(Cc3cc(=O)oc4ccc5ccccc5c34)CC2)cc1` the figure was 5.96 µM (active); with `CS(=O)(=O)N(CC(=O)N1CCN(c2cccc(Cl)c2)CC1)c1ccccc1`, > 76.9 µM (inactive); with `CC1CCCCN1CC(=O)NCc1ccc2c(c1)OCO2` (stereo not given), > 76.9 µM (inactive).
Take `O=S(=O)(c1cccc(-c2nnc(SC(F)F)n2-c2ccccc2)c1)N1CCCCC1`: the Potency was > 76.9 µM (inactive).
As for `CC(=O)N1CSCC1C(=O)O` (stereo not given), the Potency was > 76.9 µM (inactive).
With `O=S(=O)(c1cccc(S(=O)(=O)N2CCC(n3nnc4ccccc43)CC2)c1)N1CCCCC1` the figure was 10.5 µM (active).
Then `Cc1nc2nc(COc3ccccc3)[nH]n2c(=O)c1C`, with > 76.9 µM (inactive); and `Cc1cc(C)n(-c2nc(SCC(=O)N3CCCC3)c3c4c(sc3n2)CCCC4)n1`, with > 76.9 µM (inactive); and `O=C(O)C1CC(=O)N(Cc2cccnc2)C1` (stereo not given), with > 76.9 µM (inactive).
Then `O=C(O)c1ccc(-n2cccc2)cc1O`, with > 76.9 µM (inactive); and `CN(Cc1ccccc1)Cc1ccccc1F`, with > 76.9 µM (inactive).
Turning to `CSc1cccc(NC(=O)C2CCCN2S(=O)(=O)c2ccc3c(c2)CCC(=O)N3)c1` (stereo not given), the Potency is 10.1 µM (active).
With `COc1ccc(S(=O)(=O)N2CCN(c3ncnc4c(-c5ccccc5)nsc34)CC2)cc1` the figure was > 76.9 µM (inactive); with `COc1ccc(OC)c(NC(=O)CSc2nc3cccnc3n2C)c1`, > 76.9 µM (inactive).
With `CCn1c(SCC(=O)Nc2cc(C)c(Cl)cc2OC)nnc1-c1ccco1` the figure was > 76.9 µM (inactive); with `CC(NC(=O)c1cc(-c2ccccc2)on1)c1ccccc1` (stereo not given), > 76.9 µM (inactive); with `O=C(Nc1cccc(NC(=O)N2CCN(c3ccccc3)CC2)c1)N1CCN(c2ccccc2)CC1`, > 76.9 µM (inactive).
Then `c1ccc(-c2cc(-c3nnc4sc(-c5ccccn5)nn34)[nH]n2)cc1`, with > 76.9 µM (inactive).
On to `CCOC(=O)c1c(C)nc(-c2ccccc2)nc1NC(=O)C(C)C`, for which the Potency is > 76.9 µM (inactive).
As to `CC1(C)CC(=O)C2=C(C1)NCN(CCCN1CCOCC1)C2`, the Potency is > 76.9 µM (inactive).
Then `CCCn1c(SCC(=O)Nc2c(C)cccc2C)nnc1C(C)C`, with > 76.9 µM (inactive).
Then `CCC(CC)c1nnc(NS(=O)(=O)Cc2ccccc2)s1`, with > 76.9 µM (inactive); and `Cc1cc(C)c2nc(N3CCCC3)c(C#N)cc2c1`, with > 76.9 µM (inactive); and `COc1ccccc1OCCC(=O)OCC(=O)NC(=O)NC(C)(C)C`, with > 76.9 µM (inactive).
With `O=C(COc1ccc(F)cc1)N(CC1=CCS(=O)(=O)C1)c1ccccc1` the figure was > 76.9 µM (inactive); with `O=c1c2cc3c(=O)n(CC4CCCO4)c(=O)c3cc2c(=O)n1CC1CCCO1` (stereo not given), > 76.9 µM (inactive).
In the case of `O=c1ccc2cc(S(=O)(=O)N3CCN(c4ccccc4)CC3)ccc2o1`, the Potency was > 76.9 µM (inactive).
With `Cc1nc(SCC(=O)Nc2cc(C)on2)c2c(C)c(C)sc2n1` the figure was > 76.9 µM (inactive); with `CCCCC(=O)Nc1ccc(C(=O)NCCCn2ccnc2)cc1`, 5.11 µM (active); with `Cc1nc(NC(CC(C)C)C(=O)O)c2nc(C)oc2n1` (stereo not given), > 76.9 µM (inactive).
With `Cc1ccccc1-c1nnn(CC(=O)c2ccc(S(=O)(=O)N3CCCC3)cc2)n1` the figure was > 76.9 µM (inactive); with `Cc1cc(=O)cc(C)[nH]1`, > 76.9 µM (inactive).
Then `CC(=O)c1cccc(S(=O)(=O)N2CCC(n3nnc4cc(F)ccc43)CC2)c1`, with > 76.9 µM (inactive); and `CC(C)N(C(=O)Cn1c(SCC(=O)N2CCN(c3ccccc3)CC2)nc2ccccc21)C(C)C`, with > 76.9 µM (inactive); and `COc1ccc(N2CCN(CCNC(=O)CCN3C(=O)COc4ccccc43)CC2)cc1`, with > 76.9 µM (inactive).
Consider `O=C(CSc1nnc(-c2cnccn2)n1Cc1ccco1)c1ccc(Cl)c(Cl)c1`, for which the Potency is > 76.9 µM (inactive).
As for `Cc1occc1C(=O)Nc1cccc(Cn2cccn2)c1`, the Potency is > 76.9 µM (inactive).
With `CCc1nnc(NC(=O)C2CCCN2S(=O)(=O)c2ccccc2)s1` (stereo not given) the figure was > 76.9 µM (inactive); with `Cc1ccc(-n2c(N)c(C(=O)N3CCOCC3)sc2=S)c(C)c1`, > 76.9 µM (inactive).
With `COc1ccc(-n2nnnc2SCC(=O)c2ccc(OC)c(OC)c2)cc1` the figure was > 76.9 µM (inactive).
With `O=C(Cn1c(-c2ccc(Cl)cc2)noc1=O)N1CCN(c2ccccc2F)CC1` the figure was > 76.9 µM (inactive); with `CCOC(=O)N1CCN(C(=O)C2CCN(S(C)(=O)=O)CC2)CC1`, > 76.9 µM (inactive).
`Cc1cc(C)c2c(n1)nn1c(N3CCOCC3)cc(C)nc21`: the Potency was > 76.9 µM (inactive).
With `CC(C)N(C(=O)COC(=O)c1ccccc1C(=O)N1CCN(c2ccc(F)cc2)CC1)C(C)C` the figure was > 76.9 µM (inactive).
Then `COc1cccc(-c2nnc(N(C)C(=O)c3ccno3)s2)c1`, with > 76.9 µM (inactive).
Take `CCC(c1nnnn1Cc1ccco1)N(CCc1ccccc1)Cc1cc2ccc(OC)cc2[nH]c1=O` (stereo not given): the Potency was 14.2 µM (active).
Then `CC(C)CCNC(=O)CN(C(=O)Cn1nnc(-c2ccc(F)cc2)n1)C1CCCC1`, with > 76.9 µM (inactive); and `COc1ccc(N2CCN(C(=O)CSc3nnc4ncccn34)CC2)cc1`, with > 76.9 µM (inactive).
